Laboratory results taken from PubChem BioAssay (NCATS).
“And” between values parts separate entries of the source, which are not always exact repeats. Equal values may be shown once. Results filed as inconclusive are left out. The source made the active and inactive calls. Unless noted, calls follow the shape of the dose curve; as a rule, active = well fitted curve in either direction with a large enough effect (not every such curve was filed as active); inconclusive = small, poorly fitted or top-dose-only effect, or another doubt; inactive = flat fitted curve, though single readings scatter.

Key:
[1] = Stat Signaling Pathway (AID 446); settings: ME-180 (cervical carcinoma) SIE beta-lactamase reporter, IL-6 stimulated, 5 h;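 also: ME-180 cervical cancer cells given 40 pM IL-6 alongside compound; SIE-controlled beta-lactamase reporter measured as 460/530 nm FRET emission ratio; % is scaled to controls: 0 for no effect and ±100 for the full control effect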
In short: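 Emission at 460 and 530 nm (excitation 405 nm) reports SIE-controlled beta-lactamase in ME-180 cells. Cells received compound with 40 pM IL-6 for 5 hrs at 37 C; data scaled between 300 pM IL-6 and 125 nM JAK-inhibitor controls.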

[2] = target: Glucocorticoid receptor (Homo sapiens) (UniProt P04150); assay: GR-GFP Redistribution (AID 450;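 active = compounds whose dose series gives a full or clear partial fitted curve of increased nuclear translocation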; also: potency is read from the fitted curve at half-maximal effect); settings: U2OS GR-GFP nuclear translocation, laser cytometry, 2 h
[3] = target: Mitogen-activated protein kinase 10 (Mus musculus) (UniProt Q61831); assay: JNK3 AlphaScreen Assay (AID 530); settings: JNK3 lysate, c-Jun phosphorylation; series mostly up to 57.1 µM;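 also: kinase came from lysate of stimulated human HepG2 cells; signal reports phosphorylation of biotinylated GST-cJun 1-79 at Ser73 with 10 µM ATP; % is scaled to controls: 0 for no effect and ±100 for the full control effect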
In short: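 Kinase buffer: 20 mM Tris-HCl pH 7.6, 10 mM MgCl2, 1 mM DTT, 0.1 mM Na3VO4, 0.01% Tween-20; ATP 10 uM. Substrate biotin-GST-cJun(1-79), enzyme from activated HepG2 lysates. Detection by Ser73 phospho-antibody AlphaScreen.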

[4] = target: 3',5'-cyclic-AMP phosphodiesterase 4B (Homo sapiens) (UniProt Q07343); assay: qHTS Assay for Inhibitors of PDE-IV (AID 607; active = well fitted activation curve with a large enough effect in the main read-out, with a control signal flat, not every such curve was filed as active; also: % of control where 0% means no effect); settings: HEK293 ACTOne CNG channel cells, membrane potential fluorescence; series mostly up to 22.9 µM
In short: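 The readout is membrane depolarisation from a cAMP-sensing CNG channel, detected with a potential dye at ex 535/em 590. Cells were HEK293-derived (endogenous PDE-IV) at 1000 cells/well, titrated up to 22.9 uM final.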

[5] = Cellular Toxicity (caspase-3) HepG2 (AID 654; active = well fitted curve in the direction sought with a large enough effect; an effect the other way counts as inactive or inconclusive;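 also: cells exposed to compound for 16 hours before reading; 0% = DMSO alone and 100% = caspase signal from 100 µM tamoxifen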); settings: HepG2 caspase-3 activation, luminescence; series mostly up to 92.2 µM
In short: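 Luminescent Caspase-Glo 3/7 readout after 16 hr compound exposure of human hepatocellular carcinoma HepG2 cells at 37 °C; qHTS concentration-response, normalized DMSO = 0%, 100 uM tamoxifen = 100%; AC50 by standard Hill equation.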

[6] = Cellular Toxicity (caspase-3) HUV-EC-C (AID 656; active = well fitted curve in the direction sought with a large enough effect; an effect the other way counts as inactive or inconclusive); settings: HUV-EC-C cells, caspase-3 activation (apoptosis), vehicle = 0, 100 µM tamoxifen = 100%; series mostly up to 92.2 µM
In short: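 HUV-EC-C cells (1000/well) in complete medium, compound-treated 16 h at 37 °C; caspase-3/7 activity read by Caspase-Glo 3/7 luminescence. Normalized to DMSO (basal) and 100 uM tamoxifen (100%); AC50 from Hill-equation concentration-response fits.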

[7] = Cellular Toxicity (caspase-3) SHSY5Y (AID 657; active = well fitted curve in the direction sought with a large enough effect; an effect the other way counts as inactive or inconclusive); settings: SH-SY5Y caspase-3 activation, DMSO zero, 10 µM staurosporine = 100%; series mostly up to 91.7 µM
In short: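 SH-SY5Y human neuroblastoma cells, 1500/well, exposed to compound for 16 hours at 37 °C in complete medium. Caspase-3/7 activity read by Caspase-Glo luminescence after 1 hr at room temperature, normalized to DMSO and 10 uM staurosporine; AC50 from Hill fit.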

[8] = Cellular Toxicity (caspase-3) BJ (AID 658; active = well fitted curve in the direction sought with a large enough effect; an effect the other way counts as inactive or inconclusive); settings: BJ fibroblasts, luminescence, normalized: DMSO 0%, staurosporine 100%; series mostly up to 91.7 µM
In short: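 Caspase-Glo 3/7 luminescence, read 1 hr after reagent at room temperature, in normal BJ fibroblasts exposed 16 hours at 37 °C. AC50 values from Hill-equation concentration-response, scaled between DMSO basal and 10 uM staurosporine as 100%.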

[9] = Cellular Toxicity (caspase-3) MRC-5 (AID 659; active = well fitted curve in the direction sought with a large enough effect; an effect the other way counts as inactive or inconclusive); settings: MRC-5 cells, luminescence; Potency: caspase-3 activation; series mostly up to 91.7 µM
In short: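 Luminescent Caspase-Glo 3/7 read-out (1 h, room temperature) after a 16 h, 37 °C compound exposure of MRC-5 lung fibroblasts at 1500 cells/well. Concentration-response AC50 from Hill equation; 0% DMSO, 100% 10 uM staurosporine.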

[10] = Cellular Toxicity (caspase-3) Mesangial (AID 660; active = well fitted curve in the direction sought with a large enough effect; an effect the other way counts as inactive or inconclusive;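 also: cells exposed to compound for 16 h before the caspase read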); settings: mesangial cells, normalized: DMSO 0%, 100 µM tamoxifen 100%; series mostly up to 91.7 µM
In short: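 Luminescent Caspase-Glo 3/7 readout (aminoluciferin substrate cleavage, 20 min RT) after 16 h compound exposure at 37 °C of normal human mesangial cells. Signal increase normalized between DMSO basal and 100 uM tamoxifen; Hill-equation AC50.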

[11] = Cellular Toxicity (caspase-3) H-4-II-E (AID 663; active = well fitted curve in the direction sought with a large enough effect; an effect the other way counts as inactive or inconclusive;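 also: cells exposed to compound for 16 hr before readout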); settings: H-4-II-E rat hepatoma, scaled: DMSO 0%, 100 µM tamoxifen 100%; series mostly up to 92.2 µM
In short: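 Caspase 3/7 activation measured by luminescent aminoluciferin substrate cleavage after 16 hr compound treatment of H-4-II-E cells in complete medium. Increase normalized between DMSO (basal) and 100 uM tamoxifen (100%); Hill-equation AC50 from concentration-response.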

[12] = Cellular Toxicity (caspase-3) Hek293 (AID 664; active = well fitted curve in the direction sought with a large enough effect; an effect the other way counts as inactive or inconclusive;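 also: cells exposed to compound for 16 h at 37 °C before readout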); settings: HEK293 caspase-3 activation, DMSO = 0%, 100 µM tamoxifen = 100%; series mostly up to 92.2 µM
In short: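 Luminescent Caspase-Glo 3/7 readout (aminoluciferin release) in HEK293 cells after 16 h compound treatment, 37 °C. Normalization: DMSO = basal, 100 uM tamoxifen = 100% stimulation. Concentration-response fitted with standard Hill equation for AC50.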

[13] = Cellular Toxicity (caspase-3) N2a (AID 665; active = well fitted curve in the direction sought with a large enough effect; an effect the other way counts as inactive or inconclusive;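 also: compound exposure lasted 16 h at 37 °C before readout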); settings: N2a cells, luminescence, normalized: DMSO 0%, 10 µM staurosporine 100%; series mostly up to 92.2 µM
In short: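 Luminescent Caspase-Glo 3/7 readout in N2a mouse neuroblastoma cells after 16 h compound exposure at 37 °C. Signal scaled to DMSO (basal) and 10 uM staurosporine (100%). Concentration-response fitted with Hill equation for AC50.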

[14] = Cellular Toxicity (caspase-3) NIH 3T3 (AID 666; active = well fitted curve in the direction sought with a large enough effect; an effect the other way counts as inactive or inconclusive;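 also: 0% = DMSO basal and 100% = 100 µM tamoxifen stimulation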); settings: NIH 3T3 caspase-3 activation, apoptosis/toxicity, 0% DMSO, 100% is 100 µM tamoxifen; series mostly up to 92.2 µM
In short: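 NIH 3T3, 1000 cells/well, 5 hr settle then 16 hr compound at 37°C; Caspase-Glo 3/7, 20 min RT, luminescence. DMSO = basal, 100 uM tamoxifen = 100%. Hill-equation AC50, qHTS.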

[15] = target: Guanine nucleotide-binding protein G(i) subunit alpha-1 (Homo sapiens) (UniProt P63096); assay: qHTS Assay for Inhibitors of RGS12 GoLoco Motif Activity (Green Fluorophore) (AID 879; active = well fitted curve in the direction sought with a large enough effect; an effect the other way counts as inactive or inconclusive;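 also: 0% = labeled peptide with Gαi1 and full inhibition = labeled peptide alone without protein; negative values mean loss of peptide binding seen as reduced polarization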); settings: Galphai1/FITC-RGS12 GoLoco peptide, fluorescence polarization; series mostly up to 57.1 µM
In short: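 A drop in FITC polarization marked displacement of the FITC-tagged RGS12 GoLoco peptide (10 nM) from Gαi1 (50 nM). Compounds were incubated 10 min at room temperature in Tris pH 7.5 buffer containing 150 mM NaCl, 0.1 mM GDP and 0.05% NP40; unlabeled peptide titration served as control.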

[16] = Cell Viability - HUV-EC-C (AID 542; active = well fitted curve in the direction sought with a large enough effect; an effect the other way counts as inactive or inconclusive;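 also: cells exposed to compound for 40 hours; % is scaled to controls: 0 for no effect and ±100 for the full control effect; nearly all actives have a fitted effect of over 35% in size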); settings: HUV-EC-C endothelial cell viability, qHTS; series mostly up to 92.2 µM
In short: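 Luminescent ATP read-out (CellTiter-Glo, 20 min room temperature) after 40 hr compound treatment of HUV-EC-C cells at 37 °C. Concentration-response data fitted with the standard Hill equation to give AC50; tamoxifen and doxorubicin served as positive controls.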

[17] = Cell Viability - H-4-II-E (AID 543; active = well fitted curve in the direction sought with a large enough effect; an effect the other way counts as inactive or inconclusive;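 also: cells exposed to compound for 40 hours; % is scaled to controls: 0 for no effect and ±100 for the full control effect; nearly all actives have a fitted effect of over 35% in size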); settings: H-4-II-E rat hepatoma viability; series mostly up to 92.2 µM
In short: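 qHTS, rat hepatoma H-4-II-E, 1500 cells/well; 40 hr compound exposure, 37 °C; CellTiter-Glo ATP luminescence after 20 min RT; AC50 by standard Hill fit.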

[18] = Cellular Toxicity (caspase-3) Jurkat (AID 655; active = well fitted curve in the direction sought with a large enough effect; an effect the other way counts as inactive or inconclusive;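 also: cells exposed to compound for 16 h at 37 °C before reading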); settings: Jurkat caspase-3 activation, luminescence; series mostly up to 92.2 µM
In short: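 Jurkat cells (5000/well) in complete medium exposed 16 h at 37 C; caspase-3/7 activity read by Caspase-Glo luminescence after 20 min at room temperature. Normalized to DMSO and 100 uM tamoxifen; AC50 from Hill fits.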

[19] = target: Cytochrome P450 2C9 (Homo sapiens) (UniProt P11712); assay: qHTS Assay for Inhibitors and Substrates of Cytochrome P450 2C9 (AID 883; active = well fitted curve in the direction sought with a large enough effect; an effect the other way counts as inactive or inconclusive; also: % is scaled to controls: 0 for no effect and ±100 for the full control effect; nearly all actives have a fitted effect of over 60% in size); settings: recombinant CYP2C9, luciferin-H luminescence, 60 min; series mostly up to 57.1 µM
In short: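 Inhibition of CYP2C9 is scored as loss of luminescence, with 57uM sulphaphenazole defining 100% inhibition. Substrate Luciferin-H is used at 100uM, equal to its KM; enzyme at 10nM in 25mM KPO4, 60 min at 37C with NADPH regeneration.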

Glucocorticoid receptor (Homo sapiens), sequence (P04150 whole entry, looked up): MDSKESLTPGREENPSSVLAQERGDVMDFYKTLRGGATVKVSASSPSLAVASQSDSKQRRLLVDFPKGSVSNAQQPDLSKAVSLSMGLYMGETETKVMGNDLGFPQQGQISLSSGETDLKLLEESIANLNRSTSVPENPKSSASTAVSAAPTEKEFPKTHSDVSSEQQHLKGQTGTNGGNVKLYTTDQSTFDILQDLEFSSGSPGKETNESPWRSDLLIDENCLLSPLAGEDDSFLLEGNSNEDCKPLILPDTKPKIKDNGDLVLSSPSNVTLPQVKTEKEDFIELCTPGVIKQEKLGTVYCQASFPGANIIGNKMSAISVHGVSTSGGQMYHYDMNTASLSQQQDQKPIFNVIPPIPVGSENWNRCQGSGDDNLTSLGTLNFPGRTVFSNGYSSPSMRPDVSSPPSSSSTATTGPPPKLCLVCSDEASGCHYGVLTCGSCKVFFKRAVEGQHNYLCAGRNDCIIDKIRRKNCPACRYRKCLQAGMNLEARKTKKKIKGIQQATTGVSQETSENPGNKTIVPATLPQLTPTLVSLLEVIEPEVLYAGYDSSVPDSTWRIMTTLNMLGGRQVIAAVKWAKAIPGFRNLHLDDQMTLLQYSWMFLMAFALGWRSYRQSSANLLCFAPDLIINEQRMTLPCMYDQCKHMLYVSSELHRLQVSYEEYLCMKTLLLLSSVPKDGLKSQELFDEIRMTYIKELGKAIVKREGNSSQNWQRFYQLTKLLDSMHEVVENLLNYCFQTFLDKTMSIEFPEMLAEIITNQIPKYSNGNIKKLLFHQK
3',5'-cyclic-AMP phosphodiesterase 4B (Homo sapiens), sequence (Q07343 whole entry, looked up): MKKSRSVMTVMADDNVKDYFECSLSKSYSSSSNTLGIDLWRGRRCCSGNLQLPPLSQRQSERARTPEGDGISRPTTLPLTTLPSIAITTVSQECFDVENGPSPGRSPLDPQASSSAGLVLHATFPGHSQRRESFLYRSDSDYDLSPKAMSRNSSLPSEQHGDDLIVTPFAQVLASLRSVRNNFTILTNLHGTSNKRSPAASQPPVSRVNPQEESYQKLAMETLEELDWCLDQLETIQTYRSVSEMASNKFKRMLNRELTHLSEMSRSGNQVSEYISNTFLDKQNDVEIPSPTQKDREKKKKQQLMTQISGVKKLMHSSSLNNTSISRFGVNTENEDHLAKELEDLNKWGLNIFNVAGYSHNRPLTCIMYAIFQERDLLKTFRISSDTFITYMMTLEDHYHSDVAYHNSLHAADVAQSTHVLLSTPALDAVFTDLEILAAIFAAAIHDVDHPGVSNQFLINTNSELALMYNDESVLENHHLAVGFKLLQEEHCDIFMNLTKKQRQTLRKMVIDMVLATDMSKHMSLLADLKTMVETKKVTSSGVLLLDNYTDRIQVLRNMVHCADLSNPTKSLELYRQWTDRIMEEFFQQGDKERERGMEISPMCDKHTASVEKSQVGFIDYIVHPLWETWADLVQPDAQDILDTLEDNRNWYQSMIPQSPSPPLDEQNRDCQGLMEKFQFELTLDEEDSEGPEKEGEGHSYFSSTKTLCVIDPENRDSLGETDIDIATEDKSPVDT
Guanine nucleotide-binding protein G(i) subunit alpha-1 (Homo sapiens), sequence (P63096 whole entry, looked up): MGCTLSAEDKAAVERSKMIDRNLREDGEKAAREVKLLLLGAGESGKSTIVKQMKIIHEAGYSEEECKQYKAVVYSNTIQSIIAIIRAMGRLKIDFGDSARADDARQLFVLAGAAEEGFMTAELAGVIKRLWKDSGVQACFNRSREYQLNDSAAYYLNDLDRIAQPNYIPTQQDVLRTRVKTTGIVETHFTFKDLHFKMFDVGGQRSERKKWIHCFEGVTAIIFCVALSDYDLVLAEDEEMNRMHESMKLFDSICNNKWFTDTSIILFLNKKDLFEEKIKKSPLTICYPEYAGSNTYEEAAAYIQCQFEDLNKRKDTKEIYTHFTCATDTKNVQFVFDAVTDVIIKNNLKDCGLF
Cytochrome P450 2C9 (Homo sapiens), sequence (P11712 whole entry, looked up): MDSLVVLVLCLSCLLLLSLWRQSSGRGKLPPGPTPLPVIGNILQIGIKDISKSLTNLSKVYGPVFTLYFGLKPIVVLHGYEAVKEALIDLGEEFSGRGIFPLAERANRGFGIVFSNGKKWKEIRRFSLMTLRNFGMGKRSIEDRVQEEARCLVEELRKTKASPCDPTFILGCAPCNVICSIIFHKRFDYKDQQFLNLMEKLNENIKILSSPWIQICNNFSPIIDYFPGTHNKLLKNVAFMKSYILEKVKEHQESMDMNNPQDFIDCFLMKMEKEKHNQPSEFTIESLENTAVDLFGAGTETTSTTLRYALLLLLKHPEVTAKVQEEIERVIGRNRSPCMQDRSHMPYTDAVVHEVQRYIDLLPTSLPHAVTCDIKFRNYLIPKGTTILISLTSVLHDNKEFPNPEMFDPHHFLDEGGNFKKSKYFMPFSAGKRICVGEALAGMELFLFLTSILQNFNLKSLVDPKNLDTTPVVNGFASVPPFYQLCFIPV

CC1(C)OC(=O)NC1=O
inactive: activity, negative = inhibition ([1]; at 17.2 µM (top of the series)) 1.25% | Potency [2] > 20.6 µM | Potency [3] | outcome [4]

CN(C)CCC=C1c2ccccc2CCc2ccccc21
inactive: activity, negative = inhibition ([1]; at 17.2 µM (top of the series)) -2.52% and 2.81% | activity, negative = inhibition ([1]; at 38 µM (top of the series)) 28.3% | Potency [2] > 46 µM and > 20.6 µM | Potency [3] | outcome [4] | Potency [5] | outcome [6] | outcome [7] | outcome [8] | Potency [9] | outcome [10] | outcome [11] | outcome [12] | outcome [13] | outcome [14] | outcome [15]

CC(C)NC[C@H](O)c1ccc(O)c(O)c1
inactive: activity, negative = inhibition ([1]; at 17.2 µM (top of the series)) -5.65% and -7.18% | activity, negative = inhibition ([1]; at 38 µM (top of the series)) -27.8% and -1.34% and -7.26% | Potency [2] > 46 µM and > 20.6 µM | Potency [3] | outcome [4] | outcome [15]

Nc1ccc(S(=O)(=O)Nc2nccs2)cc1
inactive: activity, negative = inhibition ([1]; at 17.2 µM (top of the series)) -1.46% | Potency [2] > 20.6 µM | Potency [3] | Potency [16] | Potency [17] | outcome [4] | Potency [5] | Potency [18] | outcome [6] | outcome [7] | outcome [8] | Potency [9] | outcome [10] | outcome [11] | outcome [12] | outcome [13] | outcome [14] | Potency [19]

C[C@H](N)[C@H](O)c1cccc(O)c1
inactive: activity, negative = inhibition ([1]; at 17.2 µM (top of the series)) 4.65% | Potency [2] > 20.6 µM | Potency [3] | outcome [4]

CNC(=O)Oc1ccc2c(c1)[C@]1(C)CCN(C)[C@@H]1N2C
inactive: activity, negative = inhibition ([1]; at 17.2 µM (top of the series)) 4.34%

CCOc1ccc2ccccc2c1C(=O)N[C@@H]1C(=O)N2[C@@H]1SC(C)(C)[C@@H]2C(=O)O
inactive: activity, negative = inhibition ([1]; at 17.2 µM (top of the series)) 2.51% | Potency [2] > 20.6 µM | Potency [3] | outcome [4]

Cc1cc(N)c2ccccc2[n+]1CCCCCCCCCC[n+]1c(C)cc(N)c2ccccc21
inactive: activity, negative = inhibition ([1]; at 17.2 µM (top of the series)) -1.05% | activity, negative = inhibition ([1]; at 38 µM (top of the series)) -10.8% | Potency [2] > 46 µM and > 20.6 µM | Potency [3] | outcome [4] | outcome [15]

OCCN1CCN(CCCN2c3ccccc3Sc3ccc(Cl)cc32)CC1
inactive: activity, negative = inhibition ([1]; at 17.2 µM (top of the series)) -2.44% and -12% | activity, negative = inhibition ([1]; at 38 µM (top of the series)) -28.9% | Potency [2] > 20.6 µM | Potency [3] | outcome [4] | outcome [15]
